High-throughput results (PubChem)
HPGD inh – HPGD (human) dehydrogenase inhibition; purified HPGD, NADH fluorescence kinetic, PGE2 substrate; P15428; AID 894; 4.3% of 150,000 active; Potency, µM, for inactives: at the highest dose activity change, negative = inhibition, hits mostly inhibitors; further: potency means the concentration at half of the fitted maximal effect
Target sequence (P15428 whole entry, looked up): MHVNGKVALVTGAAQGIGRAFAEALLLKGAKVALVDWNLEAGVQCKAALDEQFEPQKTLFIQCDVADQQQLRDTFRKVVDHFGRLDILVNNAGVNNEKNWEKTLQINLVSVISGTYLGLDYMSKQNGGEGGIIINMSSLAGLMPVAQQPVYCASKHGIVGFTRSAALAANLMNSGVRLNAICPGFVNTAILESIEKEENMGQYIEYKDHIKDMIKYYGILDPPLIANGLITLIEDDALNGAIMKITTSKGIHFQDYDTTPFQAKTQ
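20 nM HPGD preincubated 15 min at room temperature with compound in 50 mM Tris-HCl pH 8, 0.01% Tween 20. Started with 1 mM NAD+ and 30 uM prostaglandin E2; NADH fluorescence (360/450 nm) read 5 times over 30-s intervals, last minus first.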
ALOX12 inhib – blocks human 12-lipoxygenase activity; P18054; purified 12-hLO, xylenol orange hydroperoxide absorbance; Potency, µM (highest dose often 57.1 µM), without a hit: at the top dose activity change, negative = inhibition, usual class: inhibitors; 0.12% of 150,000 active; AID 1452; active means well fitted curve in the direction sought with a large enough effect; inconclusive means small, poorly fitted or top-dose-only effect, or another doubt; inactive means no such curve, though single readings can be large; an effect the other way counts as inactive or inconclusive; further: potency means the concentration at half of the fitted maximal effect; nearly all actives have a fitted effect of over 55% in size
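Hydroperoxide formation by human 12-lipoxygenase from 40 uM arachidonic acid was followed colorimetrically via ferric-xylenol orange complex, using the 573/405 nm absorbance ratio. Enzyme concentration was 150 nM, with 30 min reaction at room temperature.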
IMPase Li cell – IMPase inhibition in cells with lithium potentiation; CHO-M1 cells, IP1 TR-FRET (IP-One), carbachol + lithium; Potency, µM (highest dose often 59.4 µM), for the others: top-dose activity, negative = IMPase inhibition, hits mostly inhibitors; AID 1457; 0.35% of 210,000 active; active means well fitted curve in the direction sought with a large enough effect; inconclusive means small, poorly fitted or top-dose-only effect, or another doubt; inactive means no such curve, though single readings can be large; an effect the other way counts as inactive or inconclusive;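 further: IP1 builds up when IMPase is blocked and the TR-FRET signal falls; potency means the concentration at half of the fitted maximal effect; plate controls were basal vehicle for no effect and high inhibitor control for full effect; nearly all actives have a fitted effect of over 50% in size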
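Concentration–response in CHO-M1 cells, lithium-potentiated; 30 min at 37C. IP1 detected by competitive TR-FRET after 10 min lysis at RT. Hill-fitted AC50.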
ALDH1A1 block – blocks purified human ALDH1A1 activity | P00352 | Purified ALDH1A1, NADH fluorescence, propionaldehyde substrate | Potency, µM (titrated, usually from 75.3 µM), for the others: at the highest dose activity, negative = inhibition, actives largely listed as inhibitors | 7.3% of 220,000 active | AID 1030;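 further: potency means the concentration at half of the fitted maximal effect; plate controls were no enzyme wells and a reference inhibitor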
Target sequence (P00352 whole entry, looked up): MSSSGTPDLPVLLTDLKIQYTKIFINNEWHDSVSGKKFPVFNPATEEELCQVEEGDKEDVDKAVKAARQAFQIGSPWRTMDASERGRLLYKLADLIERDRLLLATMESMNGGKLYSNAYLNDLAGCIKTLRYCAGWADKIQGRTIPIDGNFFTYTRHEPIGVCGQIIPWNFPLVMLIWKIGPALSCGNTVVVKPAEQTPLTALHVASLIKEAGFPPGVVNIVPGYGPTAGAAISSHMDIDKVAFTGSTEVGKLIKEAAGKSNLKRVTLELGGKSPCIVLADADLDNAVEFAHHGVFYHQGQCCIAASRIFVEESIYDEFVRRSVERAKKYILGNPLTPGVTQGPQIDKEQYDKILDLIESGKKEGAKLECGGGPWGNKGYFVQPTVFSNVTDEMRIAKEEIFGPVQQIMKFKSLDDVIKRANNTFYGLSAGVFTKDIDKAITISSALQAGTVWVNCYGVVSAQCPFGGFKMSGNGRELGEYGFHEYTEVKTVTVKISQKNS
IMPase cell inh – cell-permeable inhibitors of inositol monophosphatase (IMPase) | AID 901 | inhibition (IP1 accumulation), % at 46.1 µM | CHO-M1 cells, IP1 accumulation, HTRF TR-FRET ratio | 120,000 tested, under 10 active | P97697; active means well fitted curve in the direction sought with a large enough effect in the signal ratio, not every such curve was filed as active; inconclusive means small, poorly fitted or top-dose-only effect, or a change in a side signal; inactive means no such curve, though single readings can be large or run the other way; the % refers to the signal ratio;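 further: cells stimulated with carbachol in lithium chloride buffer; plate controls were DMSO basal wells for no effect and reference inhibitor wells for full effect; higher means more IMPase inhibition seen as more IP1 and lower FRET ratio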
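CHO-M1 cells (CHO stably expressing M1 receptor), compound up to 46 uM final, stimulated with carbachol (50 uM as added) in buffer with 50mM LiCl, pH 7.4, 30 min at 37C. Cytosolic IP1 read by TR-FRET; AC50 from Hill fits.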
PNC inhibitor – inhibitors of perinucleolar compartment assembly | PC3M PTB-GFP, PNC prevalence imaging, 16 h; stronger effect = lower value | activity change (PNC), negative = inhibition, % at 10 µM | 3.1% of 140,000 active | AID 2417;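 active means readout at or below -70, meaning at least 70% loss of cells showing the perinucleolar compartment, a nuclear body marking cancer cells; inconclusive means readout between -30 and a set limit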;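 further: plate controls were DMSO wells for no effect and camptothecin positive control wells for full effect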
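Read-out is percentage of cells bearing a perinucleolar compartment, from automated 20x imaging of fixed, Hoechst-stained PC3M PTB-GFP cells. Cells were seeded 4 h, then exposed 16 h to compound (23 nl of library stock) in duplicate plates.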
Active calls of the source: *; [ ] = dose if it differs, or a comment. Shown are actives, neighbours in structure and some others; about 11% of the full set was active somewhere. Unless noted, the call rests on the fitted dose curve; in most records, active means well fitted inhibition curve with a large enough effect (not every such curve was filed as active); inconclusive means small, poorly fitted or top-dose-only effect, or another doubt; inactive means no such curve, though single readings can be large or run the other way. Unless noted, on the % scale 0 is the no-effect control and ±100 the full control effect.

Screening COCCCn1c(SCC(=O)Nc2cccc(C(=O)OC)c2)nnc1-c1ccncc1 returned ALOX12 inhib 1%, ALDH1A1 block 12%, IMPase cell inh 4 and PNC inhibitor inconclusive.
CSc1nc2ccc(NS(=O)(=O)c3cccc(Cl)c3Cl)cc2s1 was read as HPGD inh 16µM*, ALOX12 inhib -4%, IMPase Li cell 12%, ALDH1A1 block inconclusive, IMPase cell inh -1 and PNC inhibitor -30.
Screening COc1ccc(CN(CCC#N)C(=S)NC(=O)c2ccccc2)cc1 returned HPGD inh -13%, ALOX12 inhib -1%, IMPase Li cell -14%[38.3 µM], ALDH1A1 block 25µM*, IMPase cell inh -16 and PNC inhibitor 38.
`CC(C)c1ccc(NC(=O)c2cn(C3CCCC3)c(=O)c3c2c2ccccc2n3C)cc1` gave IMPase cell inh 4.
`O=C(CN1CCSCC1)N1CCc2[nH]c3ccc(Br)cc3c2C1` gave HPGD inh -6%, ALOX12 inhib -3%, IMPase Li cell 11%, ALDH1A1 block 15µM*, IMPase cell inh 9 and PNC inhibitor inconclusive.
COc1ccccc1CN(Cc1cc2c(C)ccc(C)c2[nH]c1=O)Cc1nnnn1Cc1ccco1 was read as HPGD inh -7%, ALOX12 inhib -8%, IMPase Li cell 33%[38.3 µM], ALDH1A1 block 14µM*, IMPase cell inh 1 and PNC inhibitor 19.
Screening Cc1sc2nc(C(C)C)nc(SCC(=O)N3c4ccccc4CC3C)c2c1C (configuration not stated) returned HPGD inh -4%, ALOX12 inhib -3%, IMPase Li cell 11%, ALDH1A1 block -1% and PNC inhibitor -97*.
CC(C)CCCC(C)C1CCC2C3CC=C4CC(O)CC[C@@]4(C)C3CC[C@@]12C (some centres not stated) was read as HPGD inh -19%, ALOX12 inhib 3%, IMPase Li cell 0% and ALDH1A1 block -5%.
Screening COc1ccc(Cl)cc1C(=O)CSc1nnnn1C1CCCCC1 returned HPGD inh -26%, ALOX12 inhib -4%, IMPase Li cell 19%, ALDH1A1 block 5µM*, IMPase cell inh 14 and PNC inhibitor inconclusive.
Screening CCCc1cc(=O)c2c(O)cccc2o1 returned ALDH1A1 block -11%.
Cc1nnc(NC(=O)CSc2nnc(-c3ccco3)o2)s1 was read as IMPase Li cell 5% and ALDH1A1 block 4%.
For COc1ccc2ccccc2c1C1CC(=O)N2CN(C)CSC2=C1C#N (configuration not stated) the results were HPGD inh 6.3µM*, ALOX12 inhib inconclusive, IMPase Li cell -3%[38.3 µM], ALDH1A1 block 8.9µM*, IMPase cell inh 2 and PNC inhibitor 23.
`C/C(CCN1CCc2nc(-c3ccccc3)c(-c3ccccc3)cc2C1)=N\OC[C@@H](O)[C@@H]1O[C@@H]2OC(C)(C)O[C@@H]2[C@H]1O` gave ALDH1A1 block 10%[13.5 µM].
Brc1ccccc1OCCCCCN1CCOCC1 was read as IMPase Li cell 14% and ALDH1A1 block 11µM*.
`O=C(Cn1cnc2ccccc2c1=O)N1CCc2ccccc2C1` gave IMPase Li cell 4% and ALDH1A1 block 2%.
For FC(F)(F)c1ccccc1-c1nc(NC2CCNCC2)c2ccccc2n1 the results were IMPase Li cell -7% and ALDH1A1 block 7%.
`COc1ccc(/C=C/C(=O)NC(=S)NNC(=O)c2cccnc2)cc1OC` gave HPGD inh 32µM*, ALOX12 inhib 1%, IMPase Li cell -6%[38.3 µM], ALDH1A1 block 4%, IMPase cell inh -3 and PNC inhibitor -9.
N#Cc1c(-c2ccc3c(c2)OCO3)ccn2nc(-c3cccc(C(F)(F)F)c3)nc12 was read as HPGD inh inconclusive, ALOX12 inhib -14%, IMPase Li cell 13µM*, ALDH1A1 block inconclusive, IMPase cell inh 11 and PNC inhibitor 41.
`N#CC1=C(SCC(N)=O)NC(=O)CC1c1ccccc1Cl` (configuration not stated) gave HPGD inh -4%, ALOX12 inhib -6%, IMPase Li cell -7%[38.3 µM], ALDH1A1 block 20µM*, IMPase cell inh 5 and PNC inhibitor 9.
Cc1ccc(C(NC(=O)N2CCN(C)CC2)C(Cl)Cl)cc1F (configuration not stated) was read as IMPase Li cell 5% and ALDH1A1 block inconclusive.
For CC1(C)CC2C1CC[C@]1(C)CCC3C(C(=O)O)CC(=O)O[C@]32C1 (some centres not stated) the results were HPGD inh -9%, ALOX12 inhib 0%, IMPase Li cell 2% and ALDH1A1 block 23%.
For COc1ccc(C(=O)/C=C/Nc2cccc(O)c2)cc1 the results were HPGD inh inconclusive, ALOX12 inhib -15%, IMPase Li cell 34%[38.3 µM], ALDH1A1 block 11µM*, IMPase cell inh -3 and PNC inhibitor 39.
For O=C1/C(=C/c2ccncc2)SC(=S)N1C1CCS(=O)(=O)C1 (configuration not stated) the results were HPGD inh -24%, ALOX12 inhib -6%, IMPase Li cell 14%[38.3 µM], ALDH1A1 block 22µM*, IMPase cell inh 4 and PNC inhibitor 16.
Screening CCSC1=N/C(=C\c2ccccc2)C(=O)N1c1ccc(OC)cc1 returned IMPase Li cell 9% and ALDH1A1 block 3%.
`COC(=O)CC1=COC(O)C2C(CO)=CC[C@@H]12` (some centres not stated) gave ALDH1A1 block -3%[13.5 µM].
`CCN(CC)C(=O)c1sc(NC(=O)C(C)Sc2nc(-c3ccccc3)cc(C(F)(F)F)n2)c(C(=O)OC)c1C` (configuration not stated) gave IMPase cell inh 14.
Screening COc1ccc(Br)cc1CNc1ccc(O)cc1 returned HPGD inh -18%, ALOX12 inhib -19%, IMPase Li cell 14%[38.3 µM], ALDH1A1 block 10µM*, IMPase cell inh 17 and PNC inhibitor 2.
For COc1ccc(Cl)cc1/C=C(\C#N)C(N)=O the results were IMPase Li cell -1% and ALDH1A1 block 0%.
For CCN1C(=O)c2cccc3c(NC(=O)c4ccc(OC)c(OC)c4)ccc1c23 the results were HPGD inh -6%, ALOX12 inhib -2%, IMPase Li cell 52%[38.3 µM], ALDH1A1 block 4.5µM*, IMPase cell inh inconclusive and PNC inhibitor inconclusive.
Screening Cc1ccc(C(C(=O)NCC2CCCO2)N(Cc2ccccc2)C(=O)c2ccc(-c3ccccc3)[nH]2)o1 (configuration not stated) returned HPGD inh inconclusive, ALOX12 inhib 1%, IMPase Li cell 6%, ALDH1A1 block 22µM*, IMPase cell inh 12 and PNC inhibitor -5.
Screening COC(=O)CNc1n[nH]c(=S)[nH]c1=O returned HPGD inh -6%, ALOX12 inhib -2%, IMPase Li cell 11µM*, ALDH1A1 block 4%, IMPase cell inh inconclusive and PNC inhibitor 14.
Screening CCOC(=O)C1(C)/C(=N/Nc2ccc(Cl)cc2)C(=O)C(=O)N1c1ccccc1 (configuration not stated) returned HPGD inh inconclusive, ALOX12 inhib inconclusive, IMPase Li cell 10%[38.3 µM], ALDH1A1 block inconclusive, IMPase cell inh 5 and PNC inhibitor inconclusive.
